Compound activity: PubChem, several laboratories
Only some compounds are listed: those with a hit (about 2.2% of all), similar ones and a draw of the others.
SMARCA2 activ = increases SMARCA2 function in MMTV reporter cells; activation, % at 9.1 µM; MG213 cells, MMTV-luciferase reporter, dexamethasone, overnight; 370,000 tested, 1% active; AID 652017; in the data active = activation above about 7.8%;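 also: 0% = vehicle wells and 100% = reference activator wells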
GalR3 antag = human GalR3 antagonism; O60755; HEK293 GalR3-CNG cAMP membrane potential fluorescence; galR3 body fused to GalR1 C-terminus; inhibition, % at 3 µM; 360,000 tested, 0.44% active;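 active = inhibition above the screen-wide average plus 3 SD, cut at about 13% in these data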;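 also: forskolin and galanin both at EC90 stimulate the cells; cAMP rise reported by CNG channel membrane potential dye signal; 0% = forskolin plus galanin with DMSO and 100% = forskolin alone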
Target sequence (O60755 1-299 limits assumed): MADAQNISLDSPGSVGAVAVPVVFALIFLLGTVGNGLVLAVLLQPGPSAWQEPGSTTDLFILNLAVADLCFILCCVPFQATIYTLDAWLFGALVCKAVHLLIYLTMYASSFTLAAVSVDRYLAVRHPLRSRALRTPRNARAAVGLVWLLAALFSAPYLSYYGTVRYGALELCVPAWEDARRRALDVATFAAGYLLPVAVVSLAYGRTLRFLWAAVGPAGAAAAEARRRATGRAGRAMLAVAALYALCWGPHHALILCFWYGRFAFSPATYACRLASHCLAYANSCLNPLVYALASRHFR
HIF act = HIF pathway transcriptional activation. activation, % at 7.5 µM (by protocol). U2OS HRE-luciferase reporter, luminescence; normalized: DMSO 0%, desferrioxamine 100%. 300,000 tested, 0.32% active. AID 1910;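 active = mean activation of at least 10% of the iron chelator positive control signal, with at least half of replicates also reaching 10%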
Hsp70 activator = Hsp70 transcriptional activation, primary screen. HeLa Hsp70 promoter luciferase reporter, luminescence; scaled: vehicle 0, proteasome-inhibitor control 100%. activation, % at 10 µM. 200,000 tested, 0.04% active. AID 1203;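 active = activation above the mean across all tested compounds plus 3 SD, cutoff set per campaign, cut at about 5.5% in these data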;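 also: 100% = MG132 at 30 µM as the positive control and 0% = DMSO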
GAA850 FXN act = frataxin GAA850 promoter activation; HEK293 lucGAA850 FXN promoter luciferase reporter, 24 h; percent of 10 µM SAHA response; activation, % at 6 µM; 360,000 tested, 0.56% active;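 active = activation above the average of all compounds screened plus 3 SD, cutoff fixed separately per campaign, cut at about 7.5% in these data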;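 also: 0% = DMSO wells and 100% = 10 µM SAHA wells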
SMARCA2 conf = SMARCA2 activation, confirmation screen | MG213 cells, MMTV-luciferase with dexamethasone, luminescence, overnight; MG213 cells expressing E1A, Rb sequestered; DMSO wells 0%, reference activator 100% | AID 652260 | 3,500 tested, 30% active | shares compounds with SMARCA2 activ | activation, % at 9.1 µM;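 active = activation above its plate's cutoff, the mean activation of tested wells plus 3 SD, cut at about 7.9% in these data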
VP16 Luc act = GAL4-VP16 reporter activation counter-screen; shares compounds with SMARCA2 activ; HEK293 GAL4-VP16 pG5luc reporter, luciferase luminescence; scaled: DMSO wells 0%, SAHA wells 100%; activation, % at 9.1 µM; 3,500 tested, 41% active; AID 686939;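 active = activation above the solvent-only control well mean plus 3 SD, averaged across control plates, cut at about 5.2% in these data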
* marks the source's active call; other numbers are inactive results.

`O=C(Nc1nncs1)C1COc2ccccc2O1` (stereo not given) gave SMARCA2 activ 9.0*, GalR3 antag -3, HIF act 1, Hsp70 activator 0, GAA850 FXN act 0, SMARCA2 conf 4 and VP16 Luc act 5.
Screening CCOC(=O)C1=CCC(c2cc3ccccc3[nH]2)NC1 (stereo not given) returned SMARCA2 activ 11*, GalR3 antag 1, SMARCA2 conf 6 and VP16 Luc act 7.0*.
`Clc1ccc(/C=N/Nc2ccccn2)cc1` gave SMARCA2 activ 2, GalR3 antag -10, HIF act 1, Hsp70 activator 0 and GAA850 FXN act 6.
`CCN(CC(=O)Nc1cccc(OC)c1)C(=O)c1ccc(C)s1` gave SMARCA2 activ 8.2*, GalR3 antag -5, HIF act 0, Hsp70 activator 0, GAA850 FXN act 0, SMARCA2 conf 1 and VP16 Luc act 3.
For COc1ccc(C(C)=O)cc1CN1C(=O)NC2(CCCCCCC2)C1=O the results were SMARCA2 activ 11*, GalR3 antag -5, HIF act 0, Hsp70 activator 0, GAA850 FXN act 0, SMARCA2 conf -4 and VP16 Luc act 1.
`NC(=S)NN=C(c1ccccc1)c1ccccc1` gave SMARCA2 activ -2, GalR3 antag -12, HIF act 0 and GAA850 FXN act 0.
Screening Cc1ccc(Cc2c(-c3ccc(Br)cc3)nc3cc(C)ccn23)cc1 returned SMARCA2 activ 8.2*, GalR3 antag -6, GAA850 FXN act 3, SMARCA2 conf 5 and VP16 Luc act 4.
Cc1c(C(=O)N2CCCC2)c(S(=O)(=O)Nc2cccc(Br)c2)c(C)n1C was read as SMARCA2 activ -2, GalR3 antag -10, HIF act 0 and GAA850 FXN act 1.
`COc1cc(OC)cc(C(=O)Nc2cccc3c2CCCC3)c1` gave SMARCA2 activ -2, GalR3 antag -9, HIF act -25 and GAA850 FXN act 2.
`COc1ccc(S[C@]2(C(=O)N(C)C)CC(=O)N(C(=O)c3ccccc3)[C@@H]2c2ccc(OC)cc2)cc1` gave SMARCA2 activ -1.
Screening COc1ccc(NC(=O)c2ccc(C)cc2)c(OC)c1 returned SMARCA2 activ 14*, GalR3 antag 0, HIF act 1, Hsp70 activator 0, GAA850 FXN act 5, SMARCA2 conf 7 and VP16 Luc act 6.8*.
Screening CC(C)(C)C(=O)OC12CCCN(C1)/C(=C/c1ccccc1)C2 (stereo not given) returned SMARCA2 activ -5.
`O=C1NC(=O)/C(=C\c2ccc(O)cc2O)S1` gave SMARCA2 activ 13*, GalR3 antag -7, HIF act 0, Hsp70 activator 3, GAA850 FXN act 0, SMARCA2 conf 6 and VP16 Luc act 3.
For CCOc1ccccc1NS(=O)(=O)c1ccc2c(c1)n(C)c(=O)c(=O)n2C the results were SMARCA2 activ 12*, GalR3 antag -11, HIF act 0, Hsp70 activator -1, GAA850 FXN act -1, SMARCA2 conf 3 and VP16 Luc act 1.
CCCCNC(=O)C[C@H]1C[C@@]2(C(=O)OC)C(=C[C@H](C3CCCC3)O[C@@H]2C)N(CCc2ccc(OC)c(OC)c2)C1=O was read as SMARCA2 activ -5.
Cc1ccc(NC(=O)Nc2cnccn2)cc1 was read as SMARCA2 activ 10.0*, GalR3 antag -6, HIF act 3, GAA850 FXN act 4, SMARCA2 conf 4 and VP16 Luc act 4.
For CSc1ccc(-c2cc(=O)c3ccccc3o2)cc1 the results were SMARCA2 activ 12*, GalR3 antag -6, HIF act 4, Hsp70 activator 1, GAA850 FXN act 7, SMARCA2 conf 6 and VP16 Luc act 12*.
Screening Cc1cnc(NC(=O)CN2CCN(c3ccccn3)CC2)s1 returned SMARCA2 activ 12*, GalR3 antag -1, HIF act -1, Hsp70 activator 0, GAA850 FXN act -2, SMARCA2 conf 22* and VP16 Luc act 1.
For O=C(N=C1N(Cc2ccccc2)C[C@]2(C=C3CCCCC3n3c(=O)n(-c4ccccc4)c(=O)n32)N1C(=O)OCc1ccccc1)c1ccccc1 (stereo not given in full) the results were SMARCA2 activ -3.
Screening S=C(Nc1ccc(I)cc1)OC1CCC12CCC(c1ccccc1)CC2 (stereo not given) returned SMARCA2 activ -1.
CCCN1C(=O)c2n[nH]c(C)c2C1c1ccc(Br)cc1 (stereo not given) was read as SMARCA2 activ 1 and GalR3 antag -6.
For Clc1ccc(-c2nc3ccc(Cl)cn3c2Cc2ccsc2)cc1 the results were SMARCA2 activ 11*, GalR3 antag -7, SMARCA2 conf 8.9* and VP16 Luc act 5.
For C/C(=N/NC(=O)c1ccc(Cl)cc1Cl)c1cccnc1 the results were HIF act 1 and GAA850 FXN act 1.
`O=C(Nc1cccc(Cl)c1)c1ccc2c(c1)OCCO2` gave SMARCA2 activ 9.0*, GalR3 antag -9, HIF act 1, GAA850 FXN act 1, SMARCA2 conf 6 and VP16 Luc act 8.7*.
Screening Oc1ccc(-c2csc(-c3cccnc3)n2)c(O)c1 returned SMARCA2 activ 8.2*, GalR3 antag 3, HIF act 4, Hsp70 activator 0, GAA850 FXN act -2, SMARCA2 conf 13* and VP16 Luc act 12*.
Screening CN1C(c2ccccc2)CC2CN(c3ccccc3)C(=O)C21 (stereo not given) returned SMARCA2 activ -2.
For COc1ccc(CNS(=O)(=O)CC2NCc3cc(OC)ccc32)cc1 (stereo not given) the results were SMARCA2 activ 10.0*, SMARCA2 conf 2 and VP16 Luc act 0.
`CCOc1ccc(CCNC(=O)CSc2cc(=O)n(C)c3cc(Cl)ccc23)cc1OCC` gave SMARCA2 activ -1, GalR3 antag -10, HIF act 2, Hsp70 activator 0 and GAA850 FXN act -2.
For CCOC(=O)N1C(=O)C[C@](Sc2ccc(OC)cc2)(C(=O)N2CCN(C(C)=O)CC2)[C@H]1c1ccc(OC)cc1 the results were SMARCA2 activ -3.
`C/C(=N/NC(=O)OC(C)(C)C)c1ccco1` gave SMARCA2 activ 5, GalR3 antag -3, HIF act 2, Hsp70 activator 0 and GAA850 FXN act 4.
Screening O=C1NC2c3c(Cl)sc(Cl)c3C(=O)C2O1 (stereo not given) returned SMARCA2 activ 15*, GalR3 antag -5, GAA850 FXN act -2, SMARCA2 conf 9.0* and VP16 Luc act 1.
